Reference: PubChem BioAssay AID1053 (University of Pittsburgh Molecular Library Screening Center, 2008)
Where “and” joins values, the source holds several entries; their conditions need not be identical. Equal entries are not always repeated. Calls of active or inactive are those of the source. The rule behind the calls is not given here.

The compounds below were run against Serine/threonine-protein kinase PLK1 (Homo sapiens) (UniProt P53350) (assay: Plk1 polo box domain binding inhibitors, SAR follow-up, biochemical, fluorescence polarization, purchased analogs (AID 1053)). Details: Plk1 PBD fluorescence polarization peptide binding; at 20 µM; active compounds read high.
Chain of Serine/threonine-protein kinase PLK1 (Homo sapiens) (P53350 whole entry, looked up, the tested form may be a part): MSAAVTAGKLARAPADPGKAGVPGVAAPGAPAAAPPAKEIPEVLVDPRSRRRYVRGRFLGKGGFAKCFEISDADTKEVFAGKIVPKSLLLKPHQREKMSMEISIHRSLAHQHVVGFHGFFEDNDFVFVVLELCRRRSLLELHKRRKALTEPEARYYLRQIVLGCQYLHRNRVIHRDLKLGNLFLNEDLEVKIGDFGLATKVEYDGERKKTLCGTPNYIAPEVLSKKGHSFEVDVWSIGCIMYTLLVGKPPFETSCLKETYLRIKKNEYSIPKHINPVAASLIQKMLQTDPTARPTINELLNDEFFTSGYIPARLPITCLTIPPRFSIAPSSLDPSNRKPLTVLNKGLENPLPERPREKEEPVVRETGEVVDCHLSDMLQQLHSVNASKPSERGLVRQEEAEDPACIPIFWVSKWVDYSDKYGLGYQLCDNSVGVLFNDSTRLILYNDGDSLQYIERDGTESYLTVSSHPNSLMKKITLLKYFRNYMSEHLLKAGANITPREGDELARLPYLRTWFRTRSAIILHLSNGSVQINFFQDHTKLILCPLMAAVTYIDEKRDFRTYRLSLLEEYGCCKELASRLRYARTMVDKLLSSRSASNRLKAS

inhibition, inactive:
CCCCCCC(=O)N(CN1C(=O)c2ccccc2C1=O)c1ccc(OCc2ccccc2)cc1 -7.37%
Cn1c(=O)[nH]c2nnc(-c3ccccc3)nc2c1=O -31%
CCCOC(=O)c1ccc(NC(=O)c2ccc(OC)c([N+](=O)[O-])c2)cc1 -17.9%
CC(=O)Oc1ccccc1N(/C=C1\Sc2ccccc2C1=O)C(C)=O -254% and -278%
CCOC(=O)c1ccc(NC(=O)c2ccc3nc(N)sc3c2)cc1 -36.9%
Cn1c(=O)[nH]c2nnc(-c3ccc(Cl)cc3)nc2c1=O 28.8%
CC(=O)N(CN1C(=O)c2ccccc2C1=O)c1cc(C)ccc1C -34.4%
CC(=O)N(CN1C(=O)c2ccccc2C1=O)c1ccc(Cl)c(Cl)c1 -88.3%
CC(=O)N(/N=C1\Sc2ccccc2C1=O)c1cccc(C)c1 20.1%
Cn1nc(-c2ccc(C(F)(F)F)cc2)nc2c(=O)n(C)c(=O)nc1-2 13.6% and 30.2%
CC(=O)N(CN1C(=O)c2ccccc2C1=O)c1ccc(Oc2ccccc2)cc1 -50%
CCOC(=O)c1ccc(N=Cc2c(O)n(Cc3ccccc3Cl)c(=O)[nH]c2=O)cc1 -73.2%
CCOC(=O)N1CCN(c2cc3nccnc3cc2F)CC1 -52.1%
CCN(CC)CCOC(=O)c1ccc(NC(=O)c2cc(OC)c(OC)cc2OC)cc1 -46.3%
Cc1ccc(N(CN2C(=O)c3ccc([N+](=O)[O-])cc3C2=O)C(=O)C(c2ccccc2)c2ccccc2)cc1 -39.6%
CCOC(=O)c1ccc(NC(=O)C2C3C=CC(C3)C2C(=O)O)cc1 (configuration not stated) -31.4%
CCCCOC(=O)c1ccc(NC(=O)c2cc(OCC)c(OCC)c(OCC)c2)cc1 -30.5%
O=C(COC(=O)c1ccc(NC(=O)c2ccc(Cl)cc2)cc1)c1ccccc1 41.3%
CCn1nc(-c2cccc(Cl)c2)nc2c(=O)n(C)c(=O)nc1-2 -5.43% and -17.8%
O=c1[nH]c2c(c(O)c1-c1ccccc1)c(=O)n(-c1ccccc1)c(=O)n2-c1ccccc1 -40.4%
CCCOC(=O)c1ccc(NC(=O)c2cc(-c3cccs3)nc3c(C)c(Cl)ccc23)cc1 36.6%
CC(=O)N(CN1C(=O)c2ccc([N+](=O)[O-])cc2C1=O)c1ccc(Oc2ccccc2)cc1 -28.5%
CC(=O)N(CN1C(=O)c2ccccc2C1=O)c1ccc(C)cc1 -31.4%
CC(=O)N(CN1C(=O)c2ccccc2C1=O)c1cccc(F)c1 -51.8%
COC(=O)c1ccc(NC(=O)c2cc(-c3ccc(C)o3)nc3ccccc23)cc1 25.4%
CCOC(=O)c1ccc(N=Cc2c(O)n(Cc3ccc4c(c3)OCO4)c(=O)[nH]c2=O)cc1 -19.4%
CC(=O)N(CN1C(=O)c2cccc([N+](=O)[O-])c2C1=O)c1ccc2c(c1)oc1ccccc12 -35.9%
CC(=O)N(/N=C1\Sc2ccccc2C1=O)c1ccccc1[N+](=O)[O-] 32%
CCCCCCC(=O)N(CN1C(=O)c2ccccc2C1=O)c1ccccc1 -23.4%
CCOC(=O)c1ccc(NC(=O)C2OCCc3ccccc32)cc1 (configuration not stated) -101%
CC(=O)Oc1ccccc1N(/C=C1/Sc2ccccc2C1=O)C(C)=O -290%
Cn1c(=O)[nH]c2nnc(-c3ccc(C(F)(F)F)cc3)nc2c1=O -39.5% and -40.5%
CCOC(=O)c1ccc(NC(=O)c2cc(=O)[nH]c3ccccc23)cc1 -81.3%
Cn1c(=O)[nH]c2nnc(-c3ccc([N+](=O)[O-])cc3)nc2c1=O -49.9%
CCOC(=O)c1ccc(NC(=O)C2C3CCC(C3)C2C(=O)O)cc1 (configuration not stated) -61.5%
CC(=O)N(/C=C1\Sc2ccccc2C1=O)c1cccc(C)c1 -111%
CC(=O)N(/N=C1\Sc2ccccc2C1=O)c1ccccc1C 17.5%
